An excerpt weighted towards active compounds, which were near 0.3% of everything screened.
NPYLR7 ag: mosquito NPYLR7 agonism | 270,000 tested, 0.15% active | activation, % at 10 µM | HEK293T NPYLR7/Galpha15, GCaMP6s calcium fluorescence; in the data active = activation above about 40%;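 also: 0% = vehicle and 100% = reference agonist at the receptor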
hcGAS lum: inhibitors of human cGAS | inhibition, % at 12.5 µM | AID 1259398 | recombinant h-cGAS, ATP depletion, Kinase-Glo luminescence | 290,000 tested, 0.081% active;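 also: 0% = vehicle reaction and 100% = reaction without DNA for no activity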
Target sequence (Q8N884 whole entry, looked up): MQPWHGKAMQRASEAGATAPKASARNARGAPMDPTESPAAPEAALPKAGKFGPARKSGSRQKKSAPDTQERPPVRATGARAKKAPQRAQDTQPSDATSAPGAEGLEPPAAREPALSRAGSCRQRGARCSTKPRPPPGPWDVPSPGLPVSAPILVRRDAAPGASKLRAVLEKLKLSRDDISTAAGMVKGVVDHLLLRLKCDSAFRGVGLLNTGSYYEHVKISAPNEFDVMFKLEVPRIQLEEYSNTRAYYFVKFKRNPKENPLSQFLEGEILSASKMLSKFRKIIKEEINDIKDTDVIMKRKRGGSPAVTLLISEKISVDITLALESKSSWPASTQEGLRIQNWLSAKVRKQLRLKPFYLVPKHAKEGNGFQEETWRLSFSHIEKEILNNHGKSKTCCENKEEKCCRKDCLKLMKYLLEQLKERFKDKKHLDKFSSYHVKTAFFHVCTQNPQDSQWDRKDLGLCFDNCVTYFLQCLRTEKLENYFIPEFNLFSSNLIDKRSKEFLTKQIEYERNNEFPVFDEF
mcGAS lum: mouse cGAS inhibition by luminescence; Q8C6L5; recombinant cGAS, Kinase-Glo ATP depletion luminescence; inhibition, % at 12.5 µM; 160,000 tested, 0.15% active; AID 1259399;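 also: 0% = negative control wells and 100% = reference inhibitor with no enzyme activity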
* hit, by the source's call; x = not tested or not shown; ! = not confirmed by another sample. Rule as the data show it, unless noted: active = inhibition above about 40%; inactive = the rest.

SMILES	NPYLR7 ag	hcGAS lum	mcGAS lum
Clc1cncc(OC/C=C/COc2cncc(Cl)c2)c1	5	9	x
Cc1c(Cc2ccccc2)c(=O)n2c([nH]c3ccccc32)c1C#N	4	-2	x
S=c1[nH]nc(-c2sc3ccccc3c2Cl)o1	0	50*!	47*
COCc1cc(C)nc(N/N=C\c2cc(I)c(OC)c(OC)c2)c1C#N	-2	-3	-5
CNC(=O)c1ccc(N(C)C)c2ccccc12	2	-2	-5
Cc1cc(=S)n2c([nH]c3ccccc32)c1C#N	-8	41*	x
CNS(=O)(=O)c1csc(C(=O)NCc2ccc(C)n2C)c1	0	4	x
Cc1c(NC(=O)COC(=O)C(C#N)=Cc2ccc(N(C)C)cc2)c(=O)n(-c2ccccc2)n1C	50*	-5	-6
COC(=O)C1=C(C)NC(C)=C(C(=O)OC)C1c1ccccc1[N+](=O)[O-]	14	17	51*
Nn1c(O)c(C2=c3cc([N+](=O)[O-])ccc3=NC2=O)sc1=S	1	-4	x
O=C(CSc1nc(=O)n(CCCO)c2c1CCC2)Nc1cccc(F)c1	-10	-6	-5
O=C(O)c1csc(CSc2nnc(-c3ccncc3)n2-c2cccc(C(F)(F)F)c2)n1	49*	1	1
CCc1nc(Cl)c2c3c(sc2n1)CN(CC)CC3	4	-3	x
CC1(C)CCCC1NC(=O)c1cc(F)cc(F)c1 (stereo not drawn)	9	-7	x
CS(=O)(=O)CC(=O)N(Cc1ccccc1)CC1CCC1	15	-6	x
COc1ccc(Nc2nnc(-c3cc4c(ccc5ccccc54)oc3=O)s2)c(OC)c1	1	-6	-4
COc1cccc(Oc2cc(N3CCN(Cc4ccccc4)CC3)ncn2)c1	x	-6	-5
O=C1NC(=NC2CCCC2)SC1=Cc1cc([N+](=O)[O-])ccc1N1CCCC1	-3	-5	x
N#C/C(=C\c1ccc(O)c(O)c1)C(=O)NCCCc1ccccc1	120*	9	1
CC(C)N1CCc2c(sc(NC(=O)C3CC3)c2-c2nc3ccccc3s2)C1	166*	45*	32
Cc1ccc(NC(=O)N(CC(=O)N(Cc2ccc(F)cc2)Cc2ccc(C)o2)CC2CCCO2)c(C)c1 (stereo not drawn)	-4	89*	-4
CC1C(=O)N(c2cccc(F)c2)CCN1C(=O)C1CCCC1 (stereo not drawn)	-3	-7	-6
O=C1N=c2ccc(F)cc2=C1c1sc(=S)[nH]c1O	-1	15	100*
CCC1CN(C(=O)c2cc(C(C)C)on2)CCC(=O)N1Cc1ccccc1 (stereo not drawn)	62*	-3	x
CCCCOc1ccc(C(=O)O/N=C2\C(=O)N(C)c3ccccc32)cc1	4	-2	x
SMILES	NPYLR7 ag	hcGAS lum	mcGAS lum
NC(=O)N/N=c1\oc2ccccc2cc1-c1nc2ccccc2[nH]1	-2	-5	48*
COc1ccc2c(c1OC)C(=O)N(c1cccc(Cl)c1)C2=O	10	-7	x
O=C1c2ccc(-c3nc4ccccc4c(=O)o3)cc2C(=O)N1c1nc2ccccc2s1	-8	33	45*
CC(=O)N1CCN(CCNc2ccc3nccnc3n2)CC1	7	-9	x
COc1ccc(N2C(=O)C3CC=CC(C)C3C2=O)cc1Cl (stereo not drawn)	10	3	2
CN(Cc1ccccc1)C1=CC2=CC(=C(C#N)C#N)CCC2CC1 (stereo not drawn)	118*	-3	x
COc1cc(C=NN2C(=O)CSC2=S)cc(Br)c1O	20	-10	-2
CC(C(N)=O)n1cc(-c2ccnc3c2ccn3C)cn1 (stereo not drawn)	x	-3	-12
FC(F)(F)c1ccc(-c2nc3ccc(Cl)cn3c2NCc2ccccc2)cc1	47*	-7	-8
CCN1CCc2c(sc(NC(=O)c3ccccc3)c2-c2nc3ccccc3s2)C1	91*	17	6
CCOc1cc2c(cc1OCC)CN(Cn1nc(C3CC3)n(C)c1=S)CC2	12	-9	x
CC(=O)CSc1sc2c(O)cc(=O)[nH]c2c1C#N	13	-2	73*
Cc1cccc(CN2CCN(c3ccc(Cl)cc3)C(=O)C2C)c1 (stereo not drawn)	-1	-3	74*
COC(=O)c1cn(Cc2ccc(F)cc2C(=O)OC)nn1	9	-9	-14
Cc1cc(Cl)c2oc(C(=O)N(C)Cc3n[nH]c4c3CCCCC4)c(C)c2c1	15	-7	-11
COc1ccc(O)c(C(=O)c2cc(Cl)c3nc4cc(OC)c(OC)cc4c(=O)n3c2)c1	0	-7	-6
O=C1C(=Cc2ccccc2O)NC(=S)N1Cc1ccco1	80*	1	1
COc1ccccc1C=C1SC(=S)N(Cc2ccco2)C1=O	11	-9	x
Cc1c(Cl)cccc1NC(=O)C(C#N)C(=O)COc1ccc(F)cc1 (stereo not drawn)	22	-3	-15
O=C1c2cccc3c(Nc4ccccc4)ccc(c23)C(=O)N1c1ccccc1	53*	-5	-5
CCCc1nc(N2CCCN(C(=O)Nc3ccc(C)cc3C)CC2)c2c(-c3cccc(C(F)(F)F)c3)noc2n1	15	-3	-6
Cc1c(C(=O)c2cccs2)sc2nc3c(c(=O)n(C)c(=O)n3C)n12	1	-4	x
COc1ccccc1-c1cc(C(=O)NCCN2CCCCC2)nc2cc(-c3ccc(Cl)cc3)nn12	14	-1	-6
CCC1CN(C(=O)c2cc(C(C)C)no2)CCC(=O)N1Cc1ccccc1 (stereo not drawn)	2	-4	0
O=C(Nc1ccccc1I)c1c2c(nc3ccccc13)CCCC2	-1	-6	-9
SMILES	NPYLR7 ag	hcGAS lum	mcGAS lum
Cc1ccccc1CNc1ncnc2c1ncn2C1OC(CO)C(O)C1O (stereo not drawn)	78*	-10	-6
CCOC(=O)c1cc(Cc2ccccc2)sc1NC(C)=O	17	-10	-5
Cn1c(=O)c2c(ncn2CC(=O)Nc2sc3c(c2C#N)CCC3)n(C)c1=O	13	-4	-6
O=C(c1ccc(-c2cc(-c3ccccc3)n[nH]2)cc1)N1CCC(Cc2ccccc2)CC1	x	1	-5
Cc1ccc(-n2ccc3nc(N4CCOCC4)ncc3c2=O)cc1C	8	-1	x
Cc1c(C)c(C)c(S(=O)(=O)N2CCN(C(=O)c3ccc(-n4cncn4)cc3)CC2)c(C)c1C	2	2	-5
Cc1cc(Br)cc2c1=NC(=O)C=2c1sc(=S)[nH]c1O	-2	5	94*
O=[N+]([O-])c1ccc(Sc2nnnn2-c2ccccc2)c([N+](=O)[O-])c1	3	-7	72*
CS(=O)(=O)N1CCC(C(=O)Nc2ccccc2NC(=O)c2cccc(Cl)c2)CC1	1	-5	x
COc1ccccc1N=c1oc2cc(O)ccc2cc1-c1nc2ccccc2[nH]1	81*	-4	-5
O=C1NC(=O)C2C1Sc1[nH]c(=O)sc1C2c1ccco1 (stereo not drawn)	13	45*	x
Cc1ccc(N2C(=O)NC(=O)/C(=C\c3ccc(N(C)C)o3)C2=O)cc1	5	-3	-8
Cc1ccc(-c2sc(-c3ccccc3)nc2CC(=O)NC2CC2)cc1	6	-7	x
CCCCN(CC(=O)N1c2ccccc2-n2cccc2C1c1ccc(Cl)cc1)C(=O)NCc1ccccc1 (stereo not drawn)	-4	2	4
COc1cc(CSc2nnc(NC(=O)C3CCC3)s2)cc(OC)c1	35	-6	83*
CN1C(=CC=C(C#N)C#N)C=Cc2ccccc21	-6	10	x
COc1cc(NS(=O)(=O)NCc2ccccc2)cc(OC)c1	6	-5	x
Cc1cccn2c(NC(C)(C)C)c(-c3ccccc3F)nc12	-11	6	-9
